Data reported in the supplement of paper PMC12067926.

What was measured:
Assay in all cases: relative growth (AUC of 72 h growth curve relative to DMSO control, dAUC) (ratio); higher = more growth (less inhibition), active = hit call of the paper
Conditions in all cases: 20 µM;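 active = growth AUC significantly below the DMSO wells by Dunnett test; inactive = the rest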
[1] = tested on: Aeromonas 1 (Aeromonas sp. AE235)
Summary of the method: (§1)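 For relative growth (dAUC), the spline-integrated area under the growth curve was divided by the mean of the DMSO controls. Results were averaged over three biological replicates. Each replicate used a 1:100 dilution, into 96-well plates holding each chemical at 20 µM (1% DMSO), of isolates from Icelandic stream sediments and Silwood Park soil or whole sediment communities that had been grown to carrying capacity in Luria–Bertani medium. Plates were shaken briefly before each hourly A600 reading over 72 h.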

[2] = tested on: Aeromonas 2 (Aeromonas sobria)
Summary of the method: as §1

[3] = tested on: Aeromonas 3 (Aeromonas popoffii)
Summary of the method: as §1

[4] = tested on: Argrobacterium 1 (Agrobacterium sp.)
Summary of the method: as §1

[5] = tested on: Arthrobacter 1 (Arthrobacter humicola)
Summary of the method: as §1

[6] = tested on: Arthrobacter 2 (Arthrobacter humicola)
Summary of the method: as §1

[7] = tested on: Arthrobacter 3 (Arthrobacter sp.)
Summary of the method: as §1

Community 10 = tested on: Community 10
Summary of the method: as §1

Community 4 = tested on: Community 4
Summary of the method: as §1

Community 6 = tested on: Community 6
Summary of the method: as §1

Community 7 = tested on: Community 7
Summary of the method: as §1

Community 8 = tested on: Community 8
Summary of the method: as §1

Community 9 = tested on: Community 9
Summary of the method: as §1

[8] = tested on: Flavobacterium 1 (Flavobacterium glaciei)
Summary of the method: as §1

[9] = tested on: Flavobacterium 2 (Flavobacterium succinicans)
Summary of the method: as §1

[10] = tested on: Hymenobacter 1 (Hymenobacter glaciei)
Summary of the method: as §1

[11] = tested on: Microbacterium 1 (Microbacterium arborescens)
Summary of the method: as §1

[12] = tested on: Neobacillus 1 (Neobacillus soli)
Summary of the method: as §1

[13] = tested on: Oryzobacter 1 (Oryzobacter terrae)
Summary of the method: as §1

[14] = tested on: Paenibacillus 1 (Paenibacillus castaneae)
Summary of the method: as §1

Measured: relative growth

CC(C)(C)c1ccc(CSc2cnn(C(C)(C)C)c(=O)c2Cl)cc1
inactive: [1] 1.02 | [2] 0.975 | [3] 1.03 | [4] 1.01 | [5] 1.02 | [6] 0.875 | [7] 0.98 | Community 10 0.941 | Community 4 1.01 | Community 6 1.04 | Community 7 1.12 | Community 8 1.03 | Community 9 0.994 | [8] 0.923 | [9] 1 | [10] 1.01 | [11] 1.08 | [12] 0.915 | [13] 1.04 | [14] 0.971

Cc1cccc2sc3nncn3c12
inactive: [1] 0.985 | [2] 0.988 | [3] 1 | [4] 0.915 | [5] 0.993 | [6] 0.932 | [7] 1.01 | Community 10 0.867 | Community 4 0.917 | Community 6 0.96 | Community 7 1.05 | Community 8 1.01 | Community 9 0.899 | [8] 1.01 | [9] 0.95 | [10] 0.996 | [11] 1.05 | [12] 0.969 | [13] 1.05 | [14] 0.943

CCC(C)(C)C(=O)OC1=C(c2ccc(Cl)cc2Cl)C(=O)OC12CCCCC2
inactive: [1] 0.99 | [2] 0.957 | [3] 1 | [4] 1.01 | [5] 0.721 | [6] 0.892 | [7] 0.892 | Community 10 0.839 | Community 4 1.03 | Community 6 1.08 | Community 7 1.13 | Community 8 0.972 | Community 9 1.05 | [8] 0.794 | [9] 1.02 | [10] 1.01 | [11] 0.978 | [12] 1 | [13] 1.03 | [14] 0.964

CCOCn1c(-c2ccc(Cl)cc2)c(C#N)c(Br)c1C(F)(F)F
inactive: [1] 0.988 | [2] 0.989 | [3] 1.01 | [4] 0.978 | [5] 1.14 | [6] 0.829 | [7] 0.987 | Community 10 0.934 | Community 4 1.07 | Community 6 0.99 | Community 7 1.06 | Community 8 1.05 | Community 9 1.03 | [8] 1.03 | [9] 0.988 | [10] 0.993 | [11] 0.996 | [12] 0.979 | [13] 1 | [14] 0.978

CNC(=O)/C=C(\C)OP(=O)(OC)OC
inactive: [1] 0.951 | [2] 0.972 | [3] 0.995 | [4] 0.984 | [5] 0.943 | [6] 0.906 | [7] 0.94 | Community 10 0.927 | Community 4 0.942 | Community 6 0.973 | Community 7 1.14 | Community 8 0.954 | Community 9 0.956 | [8] 0.897 | [9] 0.954 | [10] 0.933 | [11] 0.986 | [12] 0.937 | [13] 1.11 | [14] 0.944

CC(C)(C)[C@@H](O)[C@H](Oc1ccc(Cl)cc1)n1cncn1
inactive: [1] 1.02 | [2] 1.04 | [3] 1.03 | [4] 1.03 | [5] 1.15 | [6] 1.1 | [7] 1.02 | Community 10 1.07 | Community 4 1.14 | Community 6 1.12 | Community 7 0.988 | Community 8 1.02 | Community 9 1.09 | [8] 1.01 | [9] 1.02 | [10] 1.05 | [11] 0.963 | [12] 1.04 | [13] 1.02 | [14] 1.12

COc1ncc(F)c2nc(S(=O)(=O)Nc3c(F)cccc3F)nn12
inactive: [1] 1.06 | [2] 1.02 | [3] 1.07 | [4] 0.953 | [5] 1.03 | [6] 1.11 | [7] 1.03 | Community 10 1.04 | Community 4 1.05 | Community 6 1.05 | Community 7 0.948 | Community 8 1.04 | Community 9 1.11 | [8] 1.03 | [9] 1.06 | [10] 1.06 | [11] 1.03 | [12] 1.04 | [13] 1 | [14] 1.06

CC1(C)[C@H](/C=C(\Cl)C(F)(F)F)[C@@H]1C(=O)OC(C#N)c1cccc(Oc2ccccc2)c1 (stereo not given in full)
inactive: [1] 0.951 | [2] 0.993 | [3] 1.04 | [4] 1.07 | [5] 1.28 | [6] 0.838 | [7] 0.955 | Community 10 0.816 | Community 4 0.998 | Community 6 1.03 | Community 7 1.19 | Community 8 1.09 | Community 9 0.956 | [8] 0.836 | [9] 0.995 | [10] 1.06 | [11] 0.995 | [12] 0.958 | [13] 1.11 | [14] 0.889
